Source: PubChem
HCV inh: HCV inhibition; Potency, µM (series often up to 41.8 µM), inactives show at the top dose activity change, negative = inhibition, usual class: inhibitors; 340,000 compounds, 3.4% hits; Huh7.5.1 HCVcc-Cre infection, luciferase reporter, 44 h; active = well fitted inhibition curve with a large enough effect; inconclusive = small, poorly fitted or top-dose-only effect, or another doubt; inactive = no such curve, though single readings can be large or run the other way; also: potency is read from the fitted curve at half-maximal effect
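Compounds are dispensed onto cells plated 4 h earlier at 1,000 per well, with HCVcc-Cre virus (about 0.5 moi) added next. Following 44 h of culture, luminescent signal is measured for 15 sec after 15 min with substrate at room temperature.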
FMDV inh: antivirals against foot and mouth disease virus. FMDV antiviral cell-based qHTS. Potency, µM (top dose mostly 57.9 µM), for the others: at the highest dose activity change, negative = inhibition, actives largely listed as inhibitors. 410,000 compounds, 1.2% hits. AID 1159524; calls by dose curve; tested in HEK293T cells; also: read-out not given here; potency is read from the fitted curve at half-maximal effect; nearly all actives have a fitted effect of over 45% in size
Marburg entry inh: blocks Marburg virus binding to or entry into cells | Marburg virus pseudotyped entry inhibition, cell reporter | Potency, µM (series often up to 37.8 µM), without a hit: top-dose activity change, negative = inhibition, actives largely listed as inhibitors | 300,000 compounds, 1.8% hits | AID 540276; calls by dose curve; tested in HEK293 cells; also: potency is read from the fitted curve at half-maximal effect
HCMV antiviral: human cytomegalovirus inhibition; HFF cells, HCMV-luciferase reporter, 72 h; active compounds read low; activity change, negative = inhibition, % at 57.5 µM; 410,000 compounds, 4.5% hits; AID 1259415; in the data active = activity change below about -60%; inconclusive = no clear call, values can overlap the other calls; inactive = above about -39%
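Inhibition of viral replication was scored as loss of reporter luminescence in HFFs infected with HCMV-luciferase (MOI 1 PFU/cell) for 72 h; compounds tested at 2 doses, normalized to buffer and Salinomycin controls.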
Lassa entry inh: inhibitors of Lassa virus binding or cell entry | Lassa virus pseudotype entry inhibition, cell reporter | Potency, µM (doses to about 37.9 µM), inactives show at the top dose activity change, negative = inhibition, actives largely listed as inhibitors | 300,000 compounds, 1.2% hits | AID 540256; calls by dose curve; tested in HEK293 cells; also: potency is read from the fitted curve at half-maximal effect; nearly all actives have a fitted effect of over 50% in size
An asterisk follows results filed as active; ? = inconclusive; / = not tested or not shown; [ ] = another dose, or the depositor's remark. This is a sample that favours compounds with a hit; in the whole collection about 7.9% have one here. % is scaled to controls: 0 for no effect and ±100 for the full control effect.

SMILES | HCV inh | FMDV inh | Marburg entry inh | HCMV antiviral | Lassa entry inh
O=C1c2ccccc2CCCC12N=NCC2c1cccc2ccccc12 (stereo not given) | 2.8µM* | ? | ? | -12 | 1%
c1ccc2nc(-c3nc4ccccc4o3)ccc2c1 | -7% | -93% | ? | 20 | 2.3µM*
Cc1cccc(C)c1N=C1NN=C(c2ccccc2F)CS1 | ? | -20% | ? | 0 | 0%
CN(NC(=O)c1ccc(Cl)cc1)c1nc(-c2ccccc2)nnc1C(F)(F)F | -26% | 32µM* | ? | -105* | -16%
O=c1cc(-c2ccccc2)nc(Sc2ccc([N+](=O)[O-])cc2[N+](=O)[O-])[nH]1 | 0% | 16µM* | 5%[46.1 µM] | -34 | 17%
COc1ccc(NC(=O)c2sc3nc(C)nc(N4CCN(c5ccccn5)CC4)c3c2C)cc1Cl | ? | -20% | 2%[46.1 µM] | -38 | ?
COCCNC(=O)N1[C@H]2CC[C@@H]1C(C(=O)OC)=C(c1ccc(-c3ccccc3)c(F)c1)C2 | 3.2µM* | -13% | / | -40 | /
COc1cc(=O)n2c(c1C(=O)NC(C)c1ccco1)CCN(C(=O)c1ccnc(Cl)c1)CC2 (stereo not given) | / | -5% | / | / | /
CCOc1cc2c(cc1C=O)OC(C)C2 (stereo not given) | -8% | 2% | 11%[46.1 µM] | 0 | -10%[46.1 µM]
O=C(NCC(c1ccco1)N1CCCCC1)c1ccc(OCc2ccccc2)cc1 (stereo not given) | -24% | 5% | 3% | 3 | 2%
COc1ccc(CCNC(=O)c2ccc(CNc3nc(=S)[nH]c4ccccc34)cc2)cc1OC | 10µM* | -29% | 4%[46.1 µM] | -18 | /
CN(C)CCNc1nc2sc3c(c2c(=O)n1-c1ccc(F)cc1)CCCCC3 | ? | -13% | ? | 45 | ?
COc1ccc(C(=O)Nc2ccccc2Cc2ccccc2)c(OC)c1 | 10µM* | -4% | 5% | -71* | -20%
CCCCc1c(-c2ccc(F)cc2F)ncn1CCc1ccccc1OC | / | -18% | / | ? | /
CCCCN(CCCC)S(=O)(=O)c1ccc(NC(=O)Cc2cccs2)cc1 | ? | -22% | ? | -7 | 9.2µM*
Nc1ncnc2c1nc(-c1ccccc1)n2C1OC(CO)C(O)C1O (stereo not given) | / | -9% | / | 11 | /
O=C(CN1CCN(c2ccc(O)cc2)CC1)Nc1ccccc1C(=O)NCCc1ccccc1 | 13µM* | -20% | / | -61* | /
Cc1ccc(S(=O)(=O)N2CCCCC2)cc1NC(=O)Cn1ncc(Cl)c(Cl)c1=O | 0.71µM* | 20µM* | / | -97* | /
Oc1ccc(Cl)cc1Nc1nc(NCC2CCCO2)c2ccccc2n1 (stereo not given) | / | 28µM* | / | -13 | /
O=S(=O)(Nc1cccc2cccnc12)c1ccc(S(=O)(=O)N2CCCC2)cc1 | 2.8µM* | / | ? | -86* | 8.2µM*
O=C(Nc1ccc(F)c(Cl)c1)c1csc([C@H]2C[C@H](O)[C@@H](CO)O2)n1 | / | 10% | / | 12 | /
N#Cc1c(C(F)(F)F)cc(-c2cccs2)nc1SCC(=O)Nc1cccc(Br)c1 | / | 0% | -20%[46.1 µM] | -70* | 1%[46.1 µM]
CCOC(=O)c1c(C)[nH]c(/C(C)=N/O)c1C | -23% | 10% | ? | -38 | -1%
CC(C)Oc1ccc(C(=O)NCC2Cc3cc(Cl)cc(-c4ncccn4)c3O2)cc1 (stereo not given) | / | -2% | / | / | /
Cc1ccc(S(=O)(=O)N2CCC(C(=O)N3CCCCCCC3)CC2)cc1C | / | -12% | / | -26 | /
SMILES | HCV inh | FMDV inh | Marburg entry inh | HCMV antiviral | Lassa entry inh
CC(C)C1Nc2ccc(S(N)(=O)=O)cc2C2C=CCC21 (stereo not given) | 11µM* | -9% | -22% | -17 | -4%
CCCC1=Nc2cc(C(=O)N3CCCC3)ccc2Sc2ccc(C)cc21 | -22% | -7% | / | -6 | /
COCCC(=O)NCC1Cc2cc(Cl)cc(-c3ccc4[nH]ccc4c3)c2O1 (stereo not given) | / | 1% | / | / | /
CCC(=O)Nc1ccc(/C(C)=N/NC(=O)c2c(-c3ccccc3Cl)noc2C)cc1 | -13% | -12% | 24% | 3 | -2%
N#CCOc1coc(CN2CCN(c3ccccc3)CC2)cc1=O | 6% | -3% | / | 37 | /
CCN(CC)CCCn1c(C)cc2c(c1=O)[C@@H](c1cccc(Cl)c1)C(C#N)=C(N)O2 | / | / | 11µM* | / | /
CCCc1cc(=O)oc2cc(OC(C)C(=O)NC3CC(C)(C)NC(C)(C)C3)ccc12 (stereo not given) | ? | -11% | / | 0 | /
OC(c1cccc(Cl)c1)(c1cccc(Cl)c1)C1CN2CCC1CC2 (stereo not given) | 16µM* | -15% | ? | -34 | ?
COc1ccccc1-c1cn(S(=O)(=O)c2ccc(F)cc2)nc1N | 10µM* | ? | ? | ? | -25%
CC1CCCC(NCC(O)COC(c2ccc(F)cc2)c2ccc(F)cc2)C1C (stereo not given) | ? | ? | ? | -97* | ?
COc1ccc(-c2c[n+](CC(=O)c3cccs3)c3n2CCC3)cc1 | ? | 0% | -17% | 1 | -11%
C=CCn1c(SCC(=O)c2ccc(OC)cc2)nnc1-c1cc2cccc(OC)c2o1 | -13% | 0% | ? | 9 | -27%
COCCn1c(=N)c(C(=O)NCCc2ccccc2)cc2c(=O)n3cccc(C)c3nc21 | 16% | -14% | ? | -69* | -4%
Cc1cc(S(=O)(=O)NC(C)C)ccc1OCC(=O)N1CCN(Cc2ccc3c(c2)OCO3)CC1 | ? | ? | ? | -84* | 8.2µM*
O=C(Nc1cccc2ccccc12)OC1C=CS(=O)(=O)C1 (stereo not given) | ? | -17% | -21% | -70* | -18%
CCc1cc2c(SCC(=O)N(C)C3CCS(=O)(=O)C3)ncnc2s1 (stereo not given) | 17% | -24% | 15%[46.1 µM] | -20 | -12%
Cc1ccc(NC(=O)N2CCc3c([nH]c4ccccc34)C2c2ccccc2F)c(Cl)c1 (stereo not given) | / | -10% | / | -28 | 7.9µM*
Cc1cc(F)ccc1O[C@H]1C=C[C@@H](c2ccc3c(c2)OCO3)O[C@H]1CO | / | / | 14%[14.2 µM] | / | /
Cc1ccc(-n2nc3c(N4CCC(C(=O)N5CCC(C(N)=O)CC5)CC4)nnc(C)c3c2C)cc1 | -8% | -24% | / | -61* | /
Cc1cccc(NC(=S)NCC(c2cccnc2)N(C)C)c1 (stereo not given) | 7% | -20% | 1% | -71* | 0%
CN(C)c1ccc([C@@H]2[C@@H]([N+](=O)[O-])[C@H]3C=Cc4ccccc4N3[C@H]2C(=O)c2ccc(Cl)cc2)cc1 | ? | -24% | -14% | -67* | -4%
Cc1ccc(C)c(N2CCN(c3ncnc4c3nc3n4CCCCC3)CC2)c1 | / | -7% | / | 3 | -4%[46.1 µM]
Cc1cccc(N2CCN(C(=O)CCc3c(C)nc4c(c3C)c(=O)n(C)c(=O)n4C)CC2)c1C | / | -22% | -10%[46.1 µM] | 2 | 23%[46.1 µM]
O=C(Nc1cccc(C(F)(F)F)c1)c1ccc(-c2ccc(F)c(F)c2)c2ccoc12 | / | -19% | / | -76* | /
CCCOc1nc(N)c(C#N)c(-c2ccccc2F)c1C#N | 35µM* | -6% | -8% | -21 | ?
COc1ccc(NC(=O)COc2ccccc2C)cc1S(=O)(=O)N1CCCCC1 | 8.9µM* | ? | ? | -27 | ?
Cn1ncc2c(=O)[nH]nnc21 | 29% | -12% | 9% | 29 | 0%
O=C(NC(=S)Nc1ccccc1N1CCOCC1)c1ccc(-c2ccccc2F)o1 | -4% | -24% | 3%[46.1 µM] | -18 | -12%[46.1 µM]
